# Test results reported in PubChem BioAssay.
# Results with a measured potency or affinity are listed apart. Inconclusive results are not listed. Values without a mark were called inactive. The source made the active and inactive calls. Unless noted, the rule behind the calls is not given here.
# Legend:
# [1] = PAX8 transcriptional activity inhibition in RMG-I – RMG-I cells, luciferase, cherry-pick, dose response (AID 687027;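 active = every replicate test run called active, with the signal dropping as expected and potency within twice the top valid dose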)
# [2] = RMG-1 ovarian cancer cell viability loss – cherry-pick, dose response (AID 687029;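 active = signal drop whose fitted half-maximal concentration is at most twice the top valid dose, in every test run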;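 note: cells exposed to compound for 96 hours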)
# [3] = CMV-driven luciferase expression suppression in HEK293 – cell-based, luminescence, dry powder, counter-screen for Pax8 inhibitor project, dose response (AID 743020;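 active = signal-lowering compounds whose fitted half-maximal concentration is at or below twice the top tested dose in every run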;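 note: HEK293 cells stably expressing the CMV luciferase reporter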)
# [4] = general cell-killing toxicity readout – plate reader, dry powder samples, cytotoxicity control for PAX8 inhibitor project, dose response (AID 743021)
# [5] = IGROV1 cell killing – plate reader, dry powder samples, PAX8 inhibitor project, dose response (AID 743043);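 note: more negative means fewer viable cells or more cytotoxicity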
# [6] = OVCAR-3 cell viability loss – plate reader, dry powder samples, PAX8 inhibitor project, dose response (AID 743044); settings: max activity: at 35 µM, active compounds read low unless noted
# [7] = toxicity toward immortalized ovarian surface epithelium – cell-based, plate reader, dry powder samples, cytotoxicity control for PAX8 inhibitor project, dose response (AID 743045);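 note: 0% = neutral control median and -100% = positive control median; more negative values mean more cell killing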
# [8] = A2780 cell killing – plate reader, dry powder samples, cytotoxicity control, dose response (AID 743046);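 note: 0% = neutral control wells and -100% = cytotoxic reference compound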
# [9] = OVCAR8 cell viability loss – plate reader, dry powder samples, PAX8 project, dose response (AID 743197)
# [10] = IOSE-T80 viability loss, PAX8-independent line – cell-based, cherry-pick, selectivity assay for PAX8 inhibitor project, dose response (AID 687032;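 active = fitted half-maximal concentration for viability loss no higher than twice the top valid dose, in every repeat run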;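 note: cells exposed to compound for 96 h before reading; 0% = neutral control wells and -100% = 2 µM mitoxantrone kill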)
compound,measurement,setting,value
O=C(Cc1nnc(NC(=O)c2ccccc2)s1)N/N=C/c1ccco1,outcome,[1],inactive
same,outcome,[2],inactive
same,outcome,[3],inactive
same,outcome,[4],inactive
O=C(Cc1cccs1)N/N=C/C=C/c1ccccc1,outcome,[1],inactive
same,outcome,[2],inactive
same,outcome,[3],inactive
same,outcome,[4],inactive
O=C(NCc1ccc(F)cc1)C1(c2cccs2)CCOCC1,outcome,[1],inactive
same,outcome,[2],inactive
same,outcome,[4],inactive
CCCCCC(=O)N/N=C(\C)c1ccc(N2CCCCC2)cc1,outcome,[1],inactive
same,outcome,[2],inactive
same,outcome,[4],inactive
CCCCCCCCNC(=O)c1cnccn1,outcome,[1],inactive
same,outcome,[2],inactive
same,outcome,[3],inactive
same,outcome,[4],inactive
CC(=O)C1=C(O)C(=O)N(CCc2ccccc2)C1c1ccccc1[N+](=O)[O-] (centres undefined),outcome,[1],inactive
same,outcome,[2],inactive
same,outcome,[4],inactive
CN1CCN(C(=S)Nc2ccc(Cl)c(Cl)c2)CC1,outcome,[1],inactive
same,outcome,[2],inactive
same,outcome,[3],inactive
same,outcome,[4],inactive
C[C@@H]1CN([C@@H](C)CO)C(=O)CCCn2nncc2CO[C@H]1CN(C)S(=O)(=O)c1ccc(Cl)cc1,outcome,[1],inactive
same,outcome,[2],inactive
same,outcome,[4],inactive
O=[N+]([O-])c1cccc(-c2nnc(-c3ccc4c(c3)OCO4)o2)c1,outcome,[1],inactive
same,outcome,[2],inactive
same,outcome,[3],inactive
same,outcome,[4],inactive
Cc1nnc(N/N=C/c2cccc(C(F)(F)F)c2)n1N,outcome,[1],inactive
same,outcome,[2],inactive
same,outcome,[4],inactive
CC(=O)N/C(=C\c1ccccc1)C(=O)OCC(=O)NC1CCCC1,outcome,[1],inactive
same,outcome,[2],inactive
same,outcome,[3],inactive
same,outcome,[4],inactive
CCCNC(=O)COC(=O)/C=C/c1ccco1,outcome,[1],inactive
same,outcome,[2],inactive
same,outcome,[4],inactive
O=C(NCC1CCCO1)C(=O)NCC(c1ccco1)N1CCN(c2ccccc2)CC1 (centres undefined),outcome,[1],inactive
same,outcome,[2],inactive
same,outcome,[3],inactive
same,outcome,[4],inactive
OCC1CCCN(C(=S)Nc2ccc(OC(F)F)cc2)C1 (centres undefined),outcome,[1],inactive
same,outcome,[2],inactive
same,outcome,[4],inactive
Cc1ccc2nc(-c3ccc(NC(=S)NC4CC(C)(C)NC(C)(C)C4)cc3)sc2c1,outcome,[1],inactive
same,outcome,[2],inactive
same,outcome,[4],inactive
Cc1cnc(NC(=O)CSc2nnc(C)n2N)s1,outcome,[1],inactive
same,outcome,[2],inactive
same,outcome,[3],inactive
same,outcome,[4],inactive
CCCCC1Cc2[nH]c(=S)[nH]c(=O)c2C(c2ccc(F)cc2)O1 (centres undefined),outcome,[1],inactive
same,outcome,[2],inactive
same,outcome,[3],inactive
same,outcome,[4],inactive
CN(C)CC#Cc1ccc([C@@H]2[C@H](CO)N3CCCCN(C(=O)Nc4ccc(F)cc4)C[C@@H]23)cc1,outcome,[1],inactive
same,outcome,[2],inactive
same,outcome,[3],inactive
same,outcome,[4],inactive
same,outcome,[5],inactive
same,max activity,[6],"29.4% [at 0.26 µM, active compounds read low]"
same,outcome,[7],inactive
same,outcome,[8],inactive
same,outcome,[9],inactive
Cc1ccc(/C=C/C(=O)N2CCN(c3cccc(C(F)(F)F)c3)CC2)cc1,outcome,[1],inactive
same,outcome,[2],inactive
same,outcome,[4],inactive
COc1ccc2c(c1)OC/C(=C/c1cccs1)C2=O,outcome,[1],inactive
same,outcome,[2],inactive
same,outcome,[4],inactive
COc1ccc(C)cc1NC(=O)C1CCCN(S(=O)(=O)c2cccc3nonc23)C1 (centres undefined),outcome,[1],inactive
same,outcome,[2],inactive
same,outcome,[3],inactive
same,outcome,[4],inactive
COc1ccc(C(=O)N/N=C/c2ccc(OC(=O)c3cccs3)cc2)cc1,outcome,[1],inactive
same,outcome,[2],inactive
same,outcome,[4],inactive
CNC[C@@H]1Oc2ccc(NC(=O)NC(C)C)cc2CC(=O)N([C@@H](C)CO)C[C@@H]1C,outcome,[1],inactive
same,outcome,[3],inactive
same,outcome,[4],inactive
same,outcome,[5],inactive
same,max activity,[6],"22.5% [at 0.5 µM, active compounds read low]"
same,outcome,[7],inactive
same,outcome,[8],inactive
same,outcome,[9],inactive
COc1ccc(OCc2cccc(C(=O)Nc3cc(C)on3)c2)cc1,outcome,[2],inactive
C[C@@H]1CN([C@@H](C)CO)S(=O)(=O)c2ccc(C#Cc3ccncc3)cc2O[C@@H]1CN(C)C(=O)C1CCCCC1,outcome,[1],inactive
same,outcome,[10],inactive
same,outcome,[3],inactive
same,outcome,[4],inactive
same,outcome,[5],inactive
same,max activity,[6],"-17.5% [at 1 µM, active compounds read low]"
same,outcome,[7],inactive
same,outcome,[8],inactive
same,outcome,[9],inactive
COc1ccccc1CNC(=O)c1ccc2nc3[nH]c4ccccc4c3nc2c1,outcome,[1],inactive
same,outcome,[10],inactive
same,outcome,[4],inactive
COC(=O)C1=C(C)N(Cc2cccc(C(F)(F)F)c2)C(=NCc2ccc(OC)cc2)NC1c1cccc(F)c1 (centres undefined),outcome,[2],inactive
COc1cccc(S(=O)(=O)NCC(=O)Nc2ccc(C(C)(C)C)cc2)c1,outcome,[1],inactive
same,outcome,[10],inactive
same,outcome,[4],inactive
CN(C)CCNC(=O)c1cc2c(s1)-c1ccc(Cl)cc1SC2,outcome,[2],inactive
CNC[C@H]1Oc2ccc(NC(=O)NC(C)C)cc2CC(=O)N([C@@H](C)CO)C[C@@H]1C,outcome,[1],inactive
same,outcome,[10],inactive
same,outcome,[3],inactive
same,outcome,[4],inactive
same,outcome,[5],inactive
same,max activity,[6],"12.2% [at 2.1 µM, active compounds read low]"
same,outcome,[7],inactive
same,outcome,[8],inactive
same,outcome,[9],inactive
C[C@@H]1CN([C@@H](C)CO)C(=O)Cc2cc(NS(=O)(=O)c3ccc(Cl)cc3)ccc2O[C@H]1CN(C)Cc1ccc(C(F)(F)F)cc1,outcome,[1],inactive
same,outcome,[10],inactive
same,outcome,[3],inactive
same,outcome,[4],inactive
same,outcome,[5],inactive
same,max activity,[6],"14.3% [at 0.26 µM, active compounds read low]"
same,outcome,[7],inactive
same,outcome,[8],inactive
same,outcome,[9],inactive
Cc1nnc(N/N=C/c2cc(C)n(-c3ccc(F)cc3)c2C)n1N,outcome,[1],inactive
same,outcome,[3],inactive
same,outcome,[4],inactive
CC(=NNc1ccc2ccccc2n1)c1ccccn1,outcome,[2],inactive
Cc1ccc(S(=O)(=O)Nc2ccc3c(c2)C(=O)N([C@@H](C)CO)C[C@@H](C)[C@@H](CN(C)C)OCCCC[C@H](C)O3)cc1,outcome,[1],inactive
same,outcome,[10],inactive
same,outcome,[3],inactive
same,outcome,[4],inactive
same,outcome,[5],inactive
same,max activity,[6],"20.9% [at 0.26 µM, active compounds read low]"
same,outcome,[7],inactive
same,outcome,[8],inactive
same,outcome,[9],inactive
O=C(NCc1ccco1)C1CCCN(S(=O)(=O)c2ccc(Br)cc2)C1 (centres undefined),outcome,[1],inactive
same,outcome,[3],inactive
same,outcome,[4],inactive
CCN1CCN(Cc2ccc(NC(=O)c3ccc(C)c(NC(=O)C(=O)c4c[nH]c5ccccc45)c3)cc2C(F)(F)F)CC1,outcome,[2],inactive
O=C(O)c1ccc(N/N=C/c2ccc3c(c2)OCO3)cc1,outcome,[2],inactive
Cc1cc(Nc2ccc3c(c2)OCCO3)c2ccccc2n1,outcome,[1],inactive
same,outcome,[4],inactive
CCCCn1c(O)c(N=NC(=O)Cn2c(C(F)(F)F)nc3ccccc32)c2ccccc21,outcome,[1],inactive
same,outcome,[3],inactive
same,outcome,[4],inactive
Cc1onc(C(=O)N2CCN(C(c3ccccc3)c3ccccc3)CC2)c1[N+](=O)[O-],outcome,[2],inactive
COc1cc(OC)cc(C(=O)NCC(=O)OCC(=O)c2cc(C)n(Cc3ccco3)c2C)c1,outcome,[1],inactive
same,outcome,[3],inactive
same,outcome,[4],inactive
CCSc1cc(N2CCOCC2)nc(-c2ccc(Cl)cc2)n1,outcome,[1],inactive
same,outcome,[3],inactive
same,outcome,[4],inactive
CCOc1ccc2nc(N/C(N)=N/C(=S)Nc3ccc(C)c(C)c3)nc(C)c2c1,outcome,[1],inactive
same,outcome,[3],inactive
same,outcome,[4],inactive
Nc1ncnc2c(C3OC(CO)C(O)C3O)c[nH]c12 (centres undefined),outcome,[2],inactive
CCCNC(=O)COc1nc2ccccc2nc1N1CCOCC1,outcome,[1],inactive
same,outcome,[3],inactive
same,outcome,[4],inactive
CCS(=O)(=O)c1ncc(Cl)c(C(=O)Nc2ccc(S(=O)(=O)N3CCC(C)CC3)cc2)n1,outcome,[2],inactive
CN(C)CCNC(=O)c1cccc(-c2cnc3c(NC=O)cc(-c4cccc(C(F)(F)F)c4)cn23)c1,outcome,[2],inactive
COc1cccc(CC(=O)Nc2nc3c(s2)C(=O)CC(C)(C)C3)c1,outcome,[1],inactive
same,outcome,[3],inactive
COc1ccc2c(COC(=O)CNC(=O)C34CC5CC(CC(C5)C3)C4)cc(=O)oc2c1,outcome,[1],inactive
same,outcome,[4],inactive
O=C(CCC(=O)c1ccccc1)NCCc1c[nH]c2ccccc12,outcome,[1],inactive
same,outcome,[3],inactive
same,outcome,[4],inactive
Nc1nc(Sc2ccc([N+](=O)[O-])c3nonc23)c2[nH]cnc2n1,outcome,[2],inactive
COc1ccccc1NC(=O)c1nc(S(=O)(=O)Cc2ccccc2)ncc1Cl,outcome,[2],inactive
COc1ccc2nc(C)cc(N/N=C/c3cccc(OC)c3O)c2c1,outcome,[2],inactive
O=S(=O)(NCC1CCCO1)c1cnc(Cl)c(Br)c1 (centres undefined),outcome,[1],inactive
same,outcome,[3],inactive
same,outcome,[4],inactive
COc1ccc(C(=O)NC(=S)NNC(=O)c2c(-c3ccccc3)noc2C)cc1,outcome,[1],inactive
same,outcome,[4],inactive
CC1CN(CC(O)COC(c2ccccc2)c2ccccc2)CC(C)O1 (centres undefined),outcome,[1],inactive
same,outcome,[3],inactive
same,outcome,[4],inactive
CCOc1ccc(-n2c(=S)sc3c(=O)[nH]c(SCC(=O)NCC4CCCO4)nc32)cc1 (centres undefined),outcome,[1],inactive
same,outcome,[3],inactive
same,outcome,[4],inactive
O=C(CCl)N=c1sccn1Cc1cccc2ccccc12,outcome,[2],inactive
Cc1cc(CN(C)C(=O)c2cc(COc3ccc4ncccc4c3)on2)on1,outcome,[1],inactive
same,outcome,[3],inactive
same,outcome,[4],inactive
CN=c1scc(-c2ccccc2F)n1/N=C/c1ccc[nH]1,outcome,[2],inactive
CCOc1ccccc1NC(=O)c1nc(S(=O)(=O)Cc2cccc(C)c2)ncc1Cl,outcome,[2],inactive
Cc1cc(Br)c(OCc2ccc(C(=O)N/N=C/c3ccc[nH]3)cc2)c(Br)c1,outcome,[2],inactive
COC(=O)C1=C(C)N(Cc2ccc(C(F)(F)F)cc2)C(=NCc2ccccc2)NC1c1cccc(Cl)c1 (centres undefined),outcome,[2],inactive
same,outcome,[10],inactive
N#C[C@H]1[C@H](c2ccc(C#CC3CCCC3)cc2)[C@@H](CO)N1C(=O)Nc1ccc(F)cc1,outcome,[2],inactive
same,outcome,[10],inactive
O=c1cc(-c2ccc(O)cc2)oc2ccc3ccccc3c12,outcome,[2],inactive
same,outcome,[10],inactive
CC(=O)n1cc(N(C(=O)CCl)c2ccccc2)c2ccccc21,outcome,[2],inactive
same,outcome,[10],inactive
CC(OC(=O)c1ccc(S(C)(=O)=O)c([N+](=O)[O-])c1)C(=O)NC1C2CC3CC(C2)CC1C3 (centres undefined),outcome,[2],inactive
same,outcome,[10],inactive
COc1cccc(NC(=O)Nc2nc(-c3ccc(OC)c(OC)c3)cs2)c1,outcome,[2],inactive
same,outcome,[10],inactive
COc1ccc(NC(=O)c2cc([N+](=O)[O-])ccc2O)cc1,outcome,[2],inactive
same,outcome,[10],inactive
N#C[C@@H]1[C@H](c2ccc(C#CC3CCCC3)cc2)[C@H](CO)N1C(=O)Nc1ccc(F)cc1,outcome,[2],inactive
same,outcome,[10],inactive
